Experimental data reported in PubChem BioAssay (Tox21).
Records with an inconclusive call do not appear. Unmarked numbers belong to inactive results. Calls of active or inactive are those of the source. The call rests on the fitted dose curve; in most records, active means well fitted cell-killing curve with a large enough effect in the repeat runs; inconclusive means weak or mixed curves, or effect the other way; inactive means no such curve, though single readings can be large or run the other way.

Test: qHTS assay to identify small molecule antagonists of the vitamin D receptor (VDR) signaling pathway - cell viability counter screen (AID 743225); further: nearly all actives have a fitted effect of over 50% in size
Conditions: VDR-bla HEK293T viability, CellTiter-Glo luminescence, 16 h; series mostly up to 61 µM; viability change, negative = cytotoxic: at the top concentration
Excerpt: U.S. Tox21 Program National Center for Advancing Translational Sciences [NCATS] NIH Chemical Genomics Center [NCGC] U.S. Environmental Protection Agency [EPA] National Institutes of Environmental Health Sciences [NIEHS] National Toxicology Program [NTP] U.S. Food and Drug Administration [FDA] Tox21 Assay Overview: The vitamin D receptor (VDR), a member of nuclear hormone receptor superfamily, plays a critical role in calcium homeostasis and bone metabolism. It is also involved in cell differentiation and growth, and thrombogenicity. To identify the compounds that inhibit VDR signaling, the VDR-UAS-bla HEK 293T cell line (Invitrogen, Carlsbad, CA, USA) containing a beta-lactamase reporter gene under the control of an upstream activator sequence (UAS) was used to screen the Tox21 10K compound library. The cytotoxicity of the Tox21 compound library against the VDR-bla cell line was tested in parallel by measuring the cell viability using CellTiter-Glo assay (Promega, Madison, WI) in the same wells.
Tox21 Assay Protocol Summary: VDR-bla cells were dispensed at 2,000 cells/5 uL of assay medium per well into black wall/clear-bottom 1536-well plates using a Multidrop Combi (Thermo Fisher Scientific, Waltham, MA) dispenser. After the assay plates were incubated at a 37C and 5% CO2 for 4 h, 23 nL of compounds dissolved in DMSO, positive controls or DMSO only was transferred to the assay plate by a Pintool station (Kalypsys, San Diego, CA), followed by addition of 1 uL of 1-alpha, 25-Dihydroxy Vitamin D3 (3 nM, final concentration in the wells) using a Bioraptr Flying Reagent Dispenser (FRD) workstation (Beckman Coulter, Indianapolis, IN). The plates were incubated at 37C and 5% CO2 for 16 h, and then 1 uL of LiveBLAzerTM B/G FRET substrate was added using a Bioraptr FRD. The plates were incubated at room temperature for 2 h and fluorescence intensity was measured by an Envision plate reader (PerkinElmer, Shelton, CT). For cell viability readout that measures cytotoxicity, 3 ul/well of CellTiter-Glo reagent was added into the assay plates using a Bioraptr FRD. After 30 min incubation at room temperature, the luminescence intensity in the plates was measured using a ViewLux plate reader (PerkinElmer).
On the % scale 0 is the no-effect control and ±100 the full control effect.

SMILES | viability change, negative = cytotoxic | Potency
CCn1ccnc1CC1COc2ccccc2O1 (stereo not given) | 10.4% | 
CC(=O)OCC(=O)[C@@]1(O)CC[C@H]2[C@@H]3CCC4=CC(=O)CC[C@]4(C)[C@H]3C(=O)C[C@@]21C | 1.4% | 
CCOC(=O)CCC(C)=O | 11.2% | 
O=C1CCCC(=O)C1 | 2.39% | 
CC(NC(CCc1ccccc1)C(=O)O)C(=O)N1C(=O)N(C)CC1C(=O)O (stereo not given) | 9.95% | 
CCS(=O)(=O)c1ccc(OC)c(C(=O)OC)c1 | -0.529% | 
Cc1cnc(NS(=O)(=O)c2ccc(N)cc2)nc1 | -1.99% | 
CC(C)=CCCC(C)CC(=O)O (stereo not given) | 4.88% | 
NS(=O)(=O)c1ccc(C(=O)O)cc1 | 8.96% | 
Cc1ccc(=O)n(-c2ccccc2)c1 | -25.2% | 
O=c1cc(CO)occ1O | 1.94% | 
O=S(O)CO | 15.6% | 
CN1CCC(=C2c3ccccc3CC(=O)c3sccc32)CC1 | -0.0347% | 
C[C@](N)(Cc1ccc(O)cc1)C(=O)O | 4.51% [at 6.95 µM] | 
CCCCCCCCCCCCN(CCCCCCCCCCCC)CCCCCCCCCCCC | 6.84% | 
Brc1c(NC2=NCCN2)ccc2nccnc12 | -3.85% | 
O=C(CCCN1CCN(c2ccccn2)CC1)c1ccc(F)cc1 | 2.38% | 
Cc1ccc(Cl)cc1Cl | 3.33% | 
CN1N=C(C(N)=O)CCC1=O | -4.48% | 
Cc1cccc(C)c1NC(=O)C(C)N (stereo not given) | -6.13% | 

SMILES | viability change, negative = cytotoxic | Potency
NC(=O)c1ccc([N+](=O)[O-])cc1 | 17.9% | 
CCOC(=O)c1c(C)n(C)c2ccc(O)cc12 | -3.63% | 
C=CCS(=O)(=O)O | 9.71% | 
CC(C)(c1ccc(O)cc1)c1ccc(O)cc1 |  | inactive
O=Cc1cccc([N+](=O)[O-])c1 | 11.3% | 
CC(=O)CC(C)C | 11% | 
CC(=O)Nc1ccc(S(N)(=O)=O)cc1 | -1.63% | 
N[C@H](C(=O)O)c1ccc(O)cc1 | -0.0607% [at 28.5 µM] | 
CCO/C([O-])=N/c1c[n+](N2CCOCC2)no1 | 10.7% | 
CC(=O)OC/C=C(\C)CC/C=C(\C)CCC=C(C)C | 3.13% | 
Cc1cccn2c(=O)c(-c3nnn[nH]3)cnc12 | -0.957% [at 28.5 µM] | 
COc1ccc2c(c1)CCCC2=O | 0.907% | 
CCOC(=O)[C@H](CCc1ccccc1)N[C@@H](C)C(=O)N1[C@H](C(=O)O)C[C@@H]2CCC[C@@H]21 | -2.11% | 
CCOC(=O)C(=O)OCC | 11.4% | 
NS(=O)(=O)c1cc(C(=O)NN2C[C@H]3[C@H]4CCC(C4)[C@H]3C2)ccc1Cl | -0.75% | 
COc1nc(N)nc2c1ncn2[C@@H]1O[C@H](CO)[C@@H](O)[C@@H]1O | 0.95% | 
NC(CSCC(=O)O)C(=O)O (stereo not given) | 0.144% | 
C[C@@H]1CCN(C(=O)[C@H](CCCN=C(N)N)NS(=O)(=O)c2cccc3c2NC[C@H](C)C3)[C@@H](C(=O)O)C1 | 6.59% | 
N[C@@H](C(=O)N[C@@H]1C(=O)N2C(C(=O)O)=C(Cl)CS[C@H]12)c1ccccc1 | -2.62% [at 6.95 µM] | 
CC/C=C\CC/C=C/CO | 2.27% | 
